Experimental data as given in PubChem BioAssay (NCATS).
Inconclusive results are not listed. Activity calls are given as the source filed them. The call rests on the fitted dose curve; in most records, active means well fitted inhibition curve with a large enough effect; inconclusive means small, poorly fitted or top-dose-only effect; inactive means flat fitted curve, though single readings scatter.

Test system: HEK293
Test: Cytotoxic Profiling of Annotated Libraries Using Quantitative High-Throughput Screening (AID 1296008); further: nearly all actives have a fitted effect of over 60% in size
Details: Five cell lines viability, CellTiter-Glo ATP luminescence, 48-72 h; max response: active compounds read low
Outline: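 Cytotoxicity was measured as CellTiter-Glo ATP luminescence, read after 10 min at room temperature. Compound treatment of the cells lasted 48 or 72 hr at 37 degrees Celsius in a qHTS format.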
On the % scale 0 is the no-effect control and ±100 the full control effect.

Compound | outcome | max response
CCc1c(C(=O)C(N)=O)c2c(OCC(=O)OC)cccc2n1Cc1ccccc1 | inactive | 
CCN1C[C@]2(COC(=O)c3ccccc3N3C(=O)C[C@H](C)C3=O)CC[C@H](OC)[C@@]34[C@@H]5C[C@H]6[C@H](OC)[C@@H]5[C@](O)(C[C@@H]6OC)[C@](O)([C@@H](OC)[C@H]23)[C@@H]14 |  | 2.21% (inactive)
CC(C)(O)[C@H]1O[C@H]2CC[C@@]3(C)[C@@](O)(CC[C@H]4Cc5c([nH]c6ccccc56)[C@@]43C)C2=CC1=O |  | 2.88% (inactive)
CCN1C[C@]2(OC(=O)c3ccccc3NC(C)=O)CC[C@H](OC)[C@@]34[C@@H]2C[C@@H]([C@@H]13)[C@@]1(O)C[C@H](OC)[C@H]2C[C@@H]4[C@]1(O)[C@H]2OC |  | -11.1% (inactive)
CN1[C@H]2C[C@H](OC(=O)[C@H](CO)c3ccccc3)C[C@@H]1[C@@H](O)C2 | inactive | 
C=CC(C)(C)c1[nH]c2cccc3c2c1C[C@@H]1[C@@H]3[C@@H](OC(C)=O)[C@H](C)CN1C | inactive | 
Cc1cc(C(=O)CN2CCCC2)c(C)n1-c1ccc(F)cc1 |  | -9.04% (inactive)
O=C(O)c1ccnc2cc(C(OCCN3CCCCC3)c3ccccc3Cl)[nH]c12 (stereo unspecified) | inactive | 
CCC(C)(OC(C)=O)C(=O)O[C@H]1[C@H](OC(C)=O)C[C@@H]2[C@@](C)([C@@H]3C[C@H]4C=CO[C@H]4O3)[C@H](C)C[C@H](OC(C)=O)[C@@]2(COC(C)=O)[C@@]12CO2 (stereo partly specified) | inactive | 
C=CC(C)(O)CC/C=C(\C)C(=O)O[C@H]1[C@H](O)[C@@H](CO)O[C@@H](OC(=O)[C@]23CCC(C)(C)CC2C2=CCC4[C@@]5(C)CC[C@H](O[C@@H]6O[C@H](CO[C@@H]7OC[C@H](O)[C@H](O)[C@H]7O[C@@H]7OC[C@@H](O)[C@H](O)[C@H]7O)[C@@H](O)[C@H](O)[C@H]6O)C(C)(C)C5CC[C@@]4(C)[C@]2(C)CC3)[C@@H]1OC1OC(C)C(O[C@@H]2OC[C@@H](O)[C@H](O[C@@H]3OC[C@@H](O)[C@H](O)[C@H]3O)[C@H]2O)C(O)C1O (stereo partly specified) |  | 0.313% (inactive)
COC(=O)C1(C)CCC(O)C2(C)c3c(O)cc(C(C)C)cc3C(O)C(OC(C)=O)C12 (stereo unspecified) | inactive | 
OC1(c2ccc(Cl)cc2)c2ccccc2C2=NCCN21 (stereo unspecified) |  | -19.8% (inactive)
COc1cc(C(=O)O[C@H]2[C@@H]3C=CO[C@@H](O[C@@H]4O[C@H](CO)[C@@H](O)[C@H](O)[C@H]4O)[C@@H]3[C@@]3(CO)O[C@@H]23)ccc1O |  | 4.28% (inactive)
C/C=C(\C)C(=O)OC1CC2C(CC=C3CC(OC4CC(OC)C(OC5CC(OC)C(OC6OC(C)C(OC7OC(CO)C(O)C(O)C7O)C(OC)C6O)C(C)O5)C(C)O4)CCC32C)C2(O)CCC(C(C)=O)C12C (stereo unspecified) |  | -9.26% (inactive)
CC(=O)OC12C(O)C(C)C3(O)C4C=C(C)C(=O)C4CC(CO)=CC3C1C2(C)C (stereo unspecified) |  | -4.3% (inactive)
CCC1NC(=O)C2C(Cl)C(Cl)CN2C(=O)C(C(C)O)NC(=O)CC(c2ccccc2)NC(=O)C(CO)NC1=O (stereo unspecified) |  | -1.23% (inactive)
CC(=O)OC1CC(O)C2(C)C(CC(OC(C)=O)C3(C)C2CCC2(C)C(c4ccoc4)C(=O)C4OC423)C1(C)C (stereo unspecified) | inactive | 
C=C(C)[C@H]1O[C@H]2CC[C@@]3(C)[C@@](O)(CC[C@H]4[C@@H]5OC(C)(C)[C@H]6C[C@@H]7C(=C)Cc8c(Cl)cc9[nH]c(c5c9c8[C@@]76O)[C@@]43C)[C@]23O[C@@H]3[C@H]1O | inactive | 

Compound | outcome | max response
CN(C(=O)Cc1ccccc1)C(CN1CCCC1)c1ccccc1 (stereo unspecified) |  | 0.503% (inactive)
C1=C2CCCN[C@H]2[C@@H]2C[C@H]1[C@H]1CCCCN1C2 |  | -4.85% (inactive)
CCC(C)(C#N)O[C@@H]1O[C@H](CO)[C@@H](O)[C@H](O)[C@H]1O (stereo partly specified) | inactive | 
CN1C(=O)c2ccccc2NC(=O)[C@]12O[C@@H]2c1ccccc1 | inactive | 
CC1=C2C(=O)C3[C@@H](CC=C4C[C@@H](O)CC[C@@]43C)[C@@H]2CC[C@]12O[C@@H]1C[C@H](C)CN[C@H]1[C@H]2C (stereo partly specified) |  | -3.9% (inactive)
COC(=O)[C@@]12C(=O)C(C)C(=O)[C@]1(C)C(C)=C[C@H]1[C@]3(C=O)CC[C@H](OC(C)=O)C(C)(C)[C@H]3CC[C@@]12C (stereo partly specified) | inactive | 
CC(N)Cc1c[nH]c2ccccc12 (stereo unspecified) | inactive | 
C/C=C(\C)C(=O)OC1CC2C(C)(C)OC(=O)CC(OC(C)=O)C2(C)C2CC(OC(=O)C(C)C)C3(C)C(c4ccoc4)CC4OC43C12C (stereo unspecified) |  | -0.997% (inactive)
CC(C)[C@@H](CN1CC[C@@](C)(c2cccc(O)c2)[C@@H](C)C1)NC(=O)[C@H]1Cc2ccc(O)cc2CN1 |  | -18.6% (inactive)
Cc1cn(C[C@H](N)C(=O)O)c(=O)n(Cc2cc(-c3ccccc3)sc2C(=O)O)c1=O |  | -3.99% (inactive)
C[C@@]12C[C@@H](c3ccoc3)OC(=O)C1CC[C@]1(C)[C@H]2[C@H]2C=C[C@]1(O)C(=O)O2 (stereo partly specified) | inactive | 
COC1CC(O[C@H]2CC[C@@]3(C)C(=CCC4C3C(O)[C@@H](O)[C@]3(C)[C@@H](C(C)=O)CC[C@]43O)C2)OC(C)C1OC1CC(OC)C(OC2OC(C)C(O)C(O)C2O)C(C)O1 (stereo partly specified) | inactive | 
CN1CCC[C@@H]1Cc1c[nH]c2ccc(Nc3ncccc3[N+](=O)[O-])cc12 |  | -20.4% (inactive)
COc1cc2c(cc1OC)[C@@]13CCN4CC5=CCO[C@H]6CC(=O)N2[C@H]1[C@H]6[C@H]5C[C@H]43 |  | -25.1% (inactive)
CCc1[nH]c2ccc(OC)cc2c1CCN(C)C |  | -15.9% (inactive)
C/C=C(\C)C(=O)OC1C(C)OC(OC2C(C)OC(OC3CCC4(C)C(=CCC5C4CCC4(C)C(C(C)OC6OC(COC7OC(CO)C(O)C(O)C7O)C(O)C(O)C6O)CCC54O)C3)CC2OC)C(O)C1OC (stereo unspecified) |  | -2.95% (inactive)
Oc1ccc2c3c1O[C@H]1[C@H](N(CCCl)CCCl)CC[C@@]4(O)[C@@H](C2)N(CC2CC2)CC[C@]314 |  | 0.595% (inactive)
COC(=O)C1(C)CCC(=O)C2(C)c3c(O)cc(C(C)C)cc3C(O)C(OC(C)=O)C12 (stereo unspecified) |  | -0.554% (inactive)
